High-throughput results (PubChem)
GAA850 FXN act = FXN promoter activators, primary screen, cell-based, luciferase luminescence, HEK293 lucGAA850; HEK293 lucGAA850 FXN promoter luciferase reporter, 24 h; percent of 10 µM SAHA response; activation, % at 6 µM; 360,000 compounds, 0.56% hits; AID 540364, 2011;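 active = activation above the average of all compounds screened plus 3 SD, cutoff fixed separately per campaign, cut at about 7.5% in these data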
DAX1 inh-1 = DAX1 (NR0B1) inhibitors on StAR promoter, primary screen, cell-based, luminescence, SF-1 (NR5A1), full-length DAX-1. AID 652010, 2013. 370,000 compounds, 1.1% hits. inhibition, % at 6.8 µM. HEK293T StAR-luciferase reporter, SF-1/DAX-1 repression relief;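 active = inhibition above the mean over all tested compounds plus 3 SD, cut at about 3.6% in these data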;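 note: higher inhibition means more luminescence from relief of DAX-1 repression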
ssDAF-12 act = S. stercoralis DAF-12 nuclear receptor activators, primary screen, cell-based, luminescence, HEK293, GRIP1 co-expression, lit1-tk-luc; activation, % at 6.8 µM; HEK293 ssDAF-12/GRIP1 lit1-tk-luc reporter; % of 3 µM dafachronic acid response; 370,000 compounds, 1% hits; Nuclear hormone receptor DAF-12 (Strongyloides stercoralis);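 active = activation above the mean over all tested compounds plus 3 SD, cut at about 0.9% in these data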
DAX1 inh-2 = DAX1 (NR0B1) inhibitors, primary screen, cell-based, HEK293, Gal4-DAX1, luciferase luminescence. inhibition, % at 6.75 µM. 340,000 compounds, 0.99% hits. Nuclear receptor subfamily 0 group B member 1 (Homo sapiens), P51843. HEK293 Gal4-DAX1 luciferase reporter;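 active = inhibition above the mean over all tested compounds plus 3 SD, cut at about 4.2% in these data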;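 note: inhibition shows as a rise in luminescence from relieved DAX1 repression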
Target sequence (P51843 207-470 limits assumed): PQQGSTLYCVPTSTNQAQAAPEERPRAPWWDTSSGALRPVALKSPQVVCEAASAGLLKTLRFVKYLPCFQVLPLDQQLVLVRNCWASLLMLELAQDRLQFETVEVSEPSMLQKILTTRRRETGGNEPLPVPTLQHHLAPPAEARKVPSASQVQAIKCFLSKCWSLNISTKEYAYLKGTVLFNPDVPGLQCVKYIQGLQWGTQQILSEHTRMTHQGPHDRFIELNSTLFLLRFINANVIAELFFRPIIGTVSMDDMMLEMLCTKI
hcDAF-12 act = H. contortus DAF-12 nuclear receptor activators, primary screen, cell-based, luminescence, HEK293, lit1-tk-luc reporter; HEK293 hcDAF-12 lit1-tk-luc reporter; 0% DMSO, 100% Δ7-dafachronic acid; activation, % at 6.8 µM; 370,000 compounds, 1.4% hits;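 active = activation above the mean of all tested compounds plus 3 SD, cut at about 5.5% in these data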
hgDAF12 agonist = H. glycines DAF-12 receptor agonists, primary screen, cell-based, luminescence, HEK293, GAL4 fusion, UAS-luciferase; HEK293 GAL4-hgDAF12 UAS-luciferase reporter, agonist luminescence; normalized to butyrate control; 370,000 compounds, 1.8% hits; AID 687014, 2013; activation, % at 6.8 µM;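 active = activation above a cutoff set at the mean of all screened compounds plus 3 SD, cut at about 10% in these data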
Of the large screens only hits and unclear results are named; the others gave an inactive call. Rows were chosen to be rich in hits. Some 4.5% of all compounds tested hit in one or more screens of this group.

CN(CC(=O)Nc1ccc(N2CCOCC2)cc1)C(=O)c1ccc(CS(C)(=O)=O)cc1	none
Cn1c(-c2ccccn2)[n+](C)c2ccccc21	none
COc1ccc(Cc2c(-c3ccc(C)cc3)nc3c(C)cc(Br)cn23)c(C)c1	ssDAF-12 act 1.1 (no result: GAA850 FXN act, DAX1 inh-2)
C[C@H]1CN([C@@H](C)CO)C(=O)c2c(c3ccccc3n2C)-c2ccccc2CO[C@H]1CN(C)C(=O)Nc1cccc(F)c1	none (no result: GAA850 FXN act, DAX1 inh-2)
COc1ccc(C(=O)Nc2nncs2)cc1S(=O)(=O)N1CC(c2ccccc2)CC1=O (stereo unspecified)	DAX1 inh-2 8.0
Cc1nn2c(-c3ccncc3)ccnc2c1Cl	hgDAF12 agonist 11.7
COc1ccc(S[C@]2(C(=O)N3CCCC3)CC(=O)N(P(=O)(OC)OC)[C@@H]2c2ccc(OC)cc2)cc1	none (no result: GAA850 FXN act, DAX1 inh-2)
c1ccc2c(Nc3ccc4c(c3)OCCO4)c3c(nc2c1)CCCC3	none
CSc1nc(/C=C2\C=Nc3ccccc32)c(O)n1C	ssDAF-12 act 0.9, hcDAF-12 act 6.4
COC(=O)[C@]12C[C@H](CC(=O)NCc3cccs3)C(=O)N(Cc3ccc4c(c3)OCO4)C1=C[C@H](COCc1ccccc1)O[C@@H]2C	none (no result: GAA850 FXN act, DAX1 inh-2)
CC1=CCC(COC(=O)Nc2ccccc2)CC1 (stereo unspecified)	hgDAF12 agonist 11
Cc1ccc(NC(=O)c2sc3nc(CCl)[nH]c(=O)c3c2C)c(C)c1	DAX1 inh-1 3.7
COCc1cccc(-c2cc(C(=O)OC)c3n(c2=O)CCC3)c1	none (no result: GAA850 FXN act, DAX1 inh-2)
Cc1cc2nc(-c3ccc(Cl)cc3)c(Cc3cccc(Cl)c3)n2c(C)c1Br	ssDAF-12 act 1.1 (no result: GAA850 FXN act, DAX1 inh-2)
Cn1c(O)c(N=Nc2ccccc2)c2ccccc21	ssDAF-12 act 1.2
CSc1n[nH]c(=O)n1C1CCCCC1	DAX1 inh-2 6.0
C/C(=C\C(=O)Nc1nccs1)c1ccccc1	hgDAF12 agonist 12
Cc1ccccc1N=C1NC(=O)/C(=C/c2cccnc2)S1	ssDAF-12 act 1.9
O=c1ccnc2n1COCS2	DAX1 inh-2 6.1
CCc1ccccc1NC(=O)CCc1nc(-c2cccs2)no1	none
Cc1c(C(=O)NCc2ccc3c(c2)OCCO3)sc(=O)n1Cc1cccc(C(F)(F)F)c1	none (no result: DAX1 inh-2)
O=C(Nc1nccs1)c1ccc2c(c1)OCO2	hgDAF12 agonist 11
CCOCCCNC(=S)N(CCCN(C)C)Cc1cc2cc3c(cc2[nH]c1=O)OCCO3	DAX1 inh-2 4.7
O=C(Cc1cccs1)NCCS(=O)(=O)N1CCN(c2cccc(Cl)c2)CC1	none
CC(=O)CC[C@@H]1CC[C@]2(CCCN(C(=O)c3ccco3)C2)O1	none (no result: GAA850 FXN act, DAX1 inh-2)
CCOC(=O)CC(=O)c1sc2c(c1N)c(=O)[nH]c(=O)n2-c1ccc(OC)cc1	DAX1 inh-2 4.3
C[C@@H]1ON(C)[C@H]2C[C@H]3c4cc(-c5ccccc5)ccc4CCN3C[C@@H]12	none (no result: GAA850 FXN act, DAX1 inh-2)
CN(C)c1nc(-c2ccccc2)ncc1S(=O)(=O)c1ccccc1	DAX1 inh-1 4.0
O=C(NCc1ccc(F)c(F)c1)C1CCC(CNS(=O)(=O)c2cccc3cccnc23)CC1 (stereo unspecified)	none (no result: GAA850 FXN act, DAX1 inh-2)
CC(C)Cc1nnc(NC(=O)CCC(=O)NC2CCCC2)s1	none
CSc1nnc(N2C(=O)C(O)=C(C(=O)c3ccco3)C2c2ccccc2)s1 (stereo unspecified)	none
COc1ccc(NC(=O)CCSc2ccc(F)cc2)cc1	DAX1 inh-2 4.2
CCC(C(=O)OCC(=O)N1CCN(S(=O)(=O)c2ccc(C)cc2C)CC1)c1ccccc1 (stereo unspecified)	none
CC1CC(C)CN(CCCNS(=O)(=O)c2cc3c(cc2Br)CCN3C(=O)C2CC2)C1 (stereo unspecified)	none (no result: GAA850 FXN act, DAX1 inh-2)
